Measured values reported in ChEMBL document CHEMBL3988442, “University of Dundee, Small-Polar-MMV Screening Library” (2021).
Among all 53,000 compounds or so, about 900 (1.7%) showed an effect of 50% or more. Only a selection was taken, and strong results are over-represented in it overall.

Test system: Mycobacterium tuberculosis
Test: Cornell - Phenotypic assay to identify agents that inhibit growth of Mycobacterium tuberculosis
Assay type: functional
Design: scale not given: direction of the effect not stated beside the values
Details: 10 mM as filed; unlikely as a test dose

Structure (SMILES) | Percent Effect [%]
COc1cccc2ccc(N3CCC(O)(C(=O)O)CC3)nc12 | -24.68
Cc1ncc(S(=O)(=O)Nc2ccnn2C2CCCCC2)[nH]1 | 106.2
Cn1c(CCN2CCN(CCc3ccccc3)CC2)nc2ccccc21 | 76.94
COc1cc(C(=O)N2CC3(CCNCC3)c3cc(Cl)ccc32)ccn1.O=C(O)C(F)(F)F.O=C(O)C(F)(F)F | 15.78
CO[C@@H]1CCC[C@@H](NC(=O)CCCn2cncn2)[C@H]1O | 5.133
Cc1cc(C)n(CC2CCCN2C(=O)c2ccc3nnc(C)n3c2)n1 (stereo not given) | 12.74
CCSc1cccc(NCc2cccnc2)c1 | 12.75
O=C(Cc1cccnc1)N1CC(Cc2nccc3cc[nH]c23)C1 | 4.598
COc1ccccc1CCN(C)C(C)c1nc(-c2cccnc2)no1 (stereo not given) | -40.91
CC(Oc1cc(Cl)cc(Cl)c1)C(=O)NCCOCC(N)=O (stereo not given) | -19.42
Cc1noc(C)c1-c1ccc(C2CCCN2C(=O)c2cnn(C)c2)nc1 (stereo not given) | 1.498
O=C(CCn1c(C(F)F)cc2cccnc21)NC1CCCC1 | -12.05
COc1cccc(S(=O)(=O)NC(=O)CCC2CCCC2)c1 | 12.89
Cc1csc2c(C3CCN(CCCOc4ccccc4)CC3)nc(C)n12 | 35.94
Cc1nnc2ccc(N3CCC4(CCOC4)C3)nn12 (stereo not given) | 16.18
Cc1nn(C)c(N(C)C)c1CNC(C)Cc1c(F)cccc1F (stereo not given) | 29.42
Cc1nnc(C2Cc3ccccc3CN2Cc2ncc(Cl)n2C)o1 (stereo not given) | -18.28
COCCOc1ccc(Cl)c(C(=O)N2CCN(CCO)CC2)n1 | -16.9
O=C(CCc1cc2n(n1)CCCNC2)NCCS(=O)(=O)N1CCCC1 | -51.2
Nc1ncc(-c2ccc(C(F)(F)F)cc2)c(C2CCCNC2)n1 (stereo not given) | 50.32
Cn1cc(CN2CCC(c3ncc(Cl)cc3S(C)(=O)=O)CC2)cn1 | 39.28
COc1ccc(CNC(=O)c2ccc(Br)cn2)cc1 | 8.291

Structure (SMILES) | Percent Effect [%]
COc1cccc(NC(=O)C2CC(=O)n3cnnc3S2)c1 (stereo not given) | 106.8
COc1cc(C(=O)Nc2c(C)noc2C)ccc1C | 19.94
Cc1ccc(C(=O)N2CC[C@@]3(C[C@@H](NS(C)(=O)=O)CCO3)C2)s1 | 6.984
O=C(c1cncs1)N1CCc2[nH]nc(Nc3ccccc3)c2C1 | 58.68
CC(O)CNc1nc(-c2cccnc2)nc2c1CCC2 (stereo not given) | 12.92
Cn1c(Cn2cccn2)nnc1C1CCN(Cc2cccnc2)CC1 | -9.114
N#Cc1cn[nH]c1NCc1cc(Br)ccc1O | -2.668
CNC(=O)CN1CCC(CN(C)CCSc2ccccc2)CC1 | 4.331
COCCOc1ncccc1CNCc1c(C)nn(C)c1N(C)C | 87.98
O=S(=O)(Nc1cnc(N2CCCC2)nc1)c1ccc(OC(F)(F)F)cc1 | 94.98
Cc1ccc(CN2CCOC3(CCCN(c4cccc(F)c4)C3)C2)o1.O=C(O)C(F)(F)F.O=C(O)C(F)(F)F (stereo not given) | 65.05
O=C1CCC(c2nc(C3CCN(C(=O)C4CC4)CC3)no2)N1 (stereo not given) | 13.14
COc1ccc(NC(=O)N2CCC(c3noc(C)n3)CC2)cc1C | 55.08
Fc1cnc(N2CC3(CCN(Cc4ccsc4)C3)C2)nc1.O=C(O)C(F)(F)F | 30.35
CN(C)CCNCCC(c1ccccc1)C1CCOC(C)(C)C1.O=C(O)C(=O)O (stereo not given) | 21.42
COCC(=O)NCCc1nc2cc(-c3ccc(OC)cc3)ncn2n1 | 48.11
CS(=O)(=O)CCn1ccc(NC(=O)Cc2ccccc2F)n1 | 11.43
CC1CCCCN1C(=O)COc1nc(Cc2ccc(F)cc2)no1 (stereo not given) | -36.23
Cc1ccc2[nH]c(C3CCN(CC(N)=O)CC3)nc2c1 | -20.2
CC(CN1CCOCC1)NC(=O)NCc1cccs1 (stereo not given) | -17.54
O=C(CC1CCCC1)N1CCC(c2noc(-c3ccccn3)n2)CC1 | 12.79
CC(Cn1cccn1)NCc1csc(-c2ccc(F)cc2)n1 (stereo not given) | 35.16

Structure (SMILES) | Percent Effect [%]
CCOCC(O)CN1CCN(C(=O)c2ccsc2)CC1 (stereo not given) | 106.2
COc1cccc(N2CCN(Cc3cc(C)cc(F)c3)CC2=O)c1 | 45.53
Cn1cc(-c2csc(N3CCN(C(=O)OC(C)(C)C)CC3)n2)cn1 | 78.03
COCCOCCCNC(=O)c1cc(Cl)cc2cccnc12 | 14.25
CN(Cc1cncnc1)[C@@H]1CN(C(=O)C2CC2)[C@@H]2CCCO[C@H]12.O=C(O)C(F)(F)F | 10.43
CC(C)(Oc1ccc(F)cc1)C(=O)NCc1ccco1 | 22.85
COc1ccccc1NC(=O)CC(C)NCCc1sc(C)nc1C (stereo not given) | 109.1
CN1CCCC1c1cncc(C(=O)NCCN2CCCCC2)n1 (stereo not given) | 5.104
c1ccc(N2CCOCC3(CCCN(c4nccs4)C3)C2)nc1 (stereo not given) | 23.66
O=C(c1ccccn1)N1CCC(Oc2cccnc2)CC1 | -17.68
O=C(N1CCOCC1)N1CCc2ncc(CN3CCCCC3)n2CC1.O=C(O)C(F)(F)F | 15.78
Cc1cccc(CN2CCC(C3Nc4ccccc4S(=O)(=O)N3)CC2)n1 (stereo not given) | -13.88
O=C1C(CS(=O)(=O)Nc2ccc(Cl)cc2)=NC(=O)n2cccc21 | 11.65
CN(C(=O)Cn1nc(-c2ccccc2F)ccc1=O)C1CCS(=O)(=O)C1 (stereo not given) | 18.26
COC(=O)Cc1cn2cc(C(F)(F)F)ccc2n1 | -22.96
Cc1nc(N(C)C)cc(C2(C)CCNCC2)n1 | 3.518
COc1ccccc1CCNS(=O)(=O)N1CCOCC1 | -2.569
O=C(c1cccs1)N1CCC2(CC1)CN(c1ccsc1)C(=O)CO2 | 16.06
Cc1nn(CC(C)C)c(N(C)C)c1CNCc1ccccc1CO | 17.46
O=C(O)C(F)(F)F.O=C(c1ccccc1F)N1CCC2(CC1)CC(Oc1ccccn1)CO2 (stereo not given) | 20.39
CCN(Cc1ccc2c(c1)OCCO2)S(=O)(=O)N(C)C(C)C | 54.92
